Screening results: PubChem, Broad Institute
These entries were drawn from the full list.
aSyn UTR act: Activators working through SNCA 5'UTR binding (MLPCN); activity score, % (tested at 7.5 µM), hits read low; alpha-synuclein 5'UTR reporter, activators screen; AID 1814; actives 7.1% (n = 300,000); in the data active means activity score below about -60%
* = called active by the depositor.

SMILES | aSyn UTR act
COc1ccc(CCn2c(=N)c(C(=O)NCCN3CCOCC3)cc3c(=O)n4cccc(C)c4nc32)cc1OC | -93*
O=C(Nc1cccc(-c2cn3c(n2)SCC3)c1)c1ccc2ccccc2n1 | -141*
CN(C)c1ccc(-c2noc(-c3ccccc3O)n2)cc1 | 71
Cn1c(COc2ccccc2)nc2ccccc21 | -99*
C#CCn1c(=NC(=O)c2ccc(Br)s2)sc2cccc(OC)c21 | -113*
CC(=O)Nc1ccc(SCC(=O)c2cc(C)n(C)c2C)cc1 | -69*
CCSc1cnn(-c2ccccc2)c(=O)c1Cl | -92*
CC(Sc1nnc(-c2cccnc2)n1-c1ccccc1)C(=O)NCc1ccc2c(c1)OCO2 (stereo not drawn) | -71*
O=C(NCCCn1ccnc1)c1cc(-c2cccc(O)c2)on1 | -65*
Cc1ccc(-c2nc(C#N)c(NCCc3ccccn3)o2)cc1 | -151*
CC1Cc2ccccc2N1C(=O)CSc1ncc(-c2ccc(F)cc2)n1C (stereo not drawn) | -126*
C/C(=N\NC(=O)c1ccc(CN2CCOCC2)cc1)c1ccc(NC(=O)c2ccccc2)cc1 | -77*
CCCCN=Cc1sc2ccc(OCC)cc2c1O | -73*
CC(C)(C)c1csc(NC(=O)c2ccc3nccnc3c2)n1 | -178*
Cc1ccc2c(c1C)NC(=O)CC(c1ccccc1O)=N2 | -83*
O=C(/C=C/c1ccc(O)cc1)c1ccccc1 | -118*
Cc1ccc(NC(=O)c2[nH]cnc2C(=O)NN)cc1 | -65*
CCC(=O)Oc1ccc(C(=O)Nc2ccc3c(c2)OCO3)cc1 | -72*
CCCC(=O)NC(=S)Nc1ccc(C(C)=O)cc1 | -84*
CC1CCN(CCCOc2ccc(OCc3ccccc3)cc2)CC1 | -69*
CCN(CC)c1ccc(-c2nc3cnccc3n2C)cc1 | -111*
O=c1c2ccccc2cnn1CCOc1cccc(Br)c1 | -153*
c1ccc(OCc2nc(-c3cccs3)no2)cc1 | -173*
Cc1no[n+]([O-])c1COc1ccccc1/C=N/n1nnnc1N | -99*
O=C(Nc1cccc(-c2ccc(N3CCCCC3)nn2)c1)C(F)(F)F | 96
SMILES | aSyn UTR act
Cc1ccc(C2=N/C(=C\N(C)C)C(=O)O2)cc1 | -144*
N#Cc1ccc(C(=O)NC2CCCCCCC2)cc1 | -132*
O=C(COC(=O)c1ccccc1NCc1ccco1)Nc1ccc2c(c1)OCO2 | -67*
Cc1ccc(NC(=O)CSc2ccccc2NC(=O)c2ccccc2)cc1Cl | -78*
Cc1ccc(-c2nc3ccccn3c2NCc2ccc3c(c2)OCO3)cc1 | -163*
Cc1ccc(NC(=O)C2=C(O)CCn3c2nc2ccccc23)cc1 | -131*
O=C(Nc1ccc(-c2cn3c(n2)SCC3)cc1)c1ccco1 | -170*
Cc1ccc(Nc2ncccc2C(N)=O)cc1 | -139*
O=C(O)CCSc1nnc(-c2ccc3c(c2)OCO3)o1 | 67
O=S(=O)(c1ccccc1F)N1CCN(c2nc3ccccc3s2)CC1 | -116*
O=c1c2cccc(Cl)c2nc2n1Cc1ccccc1-2 | -154*
COc1cc(CN2CCC(C(=O)NCCC(C)C)CC2)ccc1OCc1ccccc1 | -173*
O=C(/C=C/c1ccccc1Cl)Nc1cccnc1 | -150*
COC(=O)c1c(N)sc(C(=O)NCCc2ccccc2)c1C | 105
S=C(Nc1ccccc1)Nc1nccs1 | -177*
Fc1cccc(Cl)c1Cn1nnc(-c2ccc3c(c2)OCO3)n1 | -97*
Clc1ccc(-c2nc3cc(CN4CCCCC4)ccc3o2)cc1 | -206*
COc1ccc(Br)cc1/C=N/Nc1cccc(C(=O)O)c1 | -76*
CCOc1ccc(NC(=O)Nc2ccon2)cc1 | -116*
Cc1cc(C)nc(NC(=O)/C=C/c2ccc(Cl)cc2Cl)c1 | -129*
C/C(=N\NC(=O)c1cc(-c2cccs2)nc2ccccc12)c1ccccn1 | 79
O=[N+]([O-])/C=C/c1cn(Cc2ccc(F)cc2)c2ccccc12 | 63
CC(=O)Nc1ccc(-n2cc(-c3ccccc3)[nH]c2=S)cc1 | -81*
Cc1ccc(C(=O)Nc2ncccc2S(=O)(=O)c2ccccc2)cc1 | -154*
c1ccc(N/N=C(\Cc2nc3ccccc3[nH]2)c2ccccc2)cc1 | -102*
SMILES | aSyn UTR act
CN1CCN(C(=O)c2cc(-c3ccccc3)on2)CC1 | -80*
CNc1nc(N2CCc3ccccc32)ncc1F | -109*
Clc1ccc(-c2cc(COc3ccccc3)on2)cc1 | -90*
Cc1cc(C(=O)N/N=C2\CCCc3ccccc32)c(C)o1 | -126*
CC(=O)Nc1nc(C)c(-c2nc3ccc([N+](=O)[O-])cc3[nH]2)s1 | -81*
CNc1sc(C(=O)c2ccc(F)cc2)c(N)c1-c1nc2ccccc2s1 | -137*
CN1C(=O)C(O)(c2nnc(-c3ccccc3)o2)c2ccccc21 (stereo not drawn) | -96*
C/C(=N\N=C(/N)c1nonc1N)c1ccc2c(c1)OCO2 | -110*
O=c1[nH]nc(SCc2nc3ccccc3s2)n1C1CC1 | -144*
O=C(Cc1ccccn1)c1ccc(F)cc1 | -64*
COC(=O)c1ccc(NS(=O)(=O)NC(=O)c2cn(C)c3ccccc23)cc1 | -84*
O=C(Nc1ccon1)c1cc2c(s1)CCCCCC2 | -167*
Cc1ccnc(NC(=S)NC(=O)c2ccco2)c1 | -140*
Cc1ccc(-c2nn(-c3ccccc3)cc2C=C2C(=O)CC(C)(C)CC2=O)cc1 | -94*
O=C(Nc1ccc(Br)cc1)N1CCCCC1 | -63*
COC(=O)C(Cc1ccc(OC(=O)c2ccccc2Cl)cc1)N1Cc2ccccc2C1=O (stereo not drawn) | -88*
O=C(NC1CCCC1)c1noc2c1CCCCC2 | -134*
O=C(CSc1ccccc1)NCCc1ccccc1 | -62*
Cc1ccc2[nH]c(C(=O)N/N=C/c3ccc([N+](=O)[O-])cc3)c(C)c2c1 | -63*
COc1ccc(-c2csc(-c3cccs3)n2)c(OC)c1 | -126*
Clc1ccc(N=C2SCC3CCCCN23)cc1 (stereo not drawn) | -145*
Cn1ccnc1SCC(=O)c1ccc2ccccc2c1 | -71*
Cc1cccc(NC2=C(NC(=O)c3ccccc3)C(=O)c3ccccc3C2=O)c1 | -102*
CN1CCN(c2ccc(-c3ccnn3C(=O)Nc3cccc(C(F)(F)F)c3)cc2)CC1 | -114*
COc1ccc(Cc2nc3ccc(C(=O)NCCSC)cc3o2)cc1 | -98*
SMILES | aSyn UTR act
COc1ccc(CNc2ccc([N+](=O)[O-])cn2)cc1 | -137*
Cc1c(C)c(C)c2[nH]c(-c3ccc4c(c3)OCO4)nc2c1C | -76*
Cc1ccccc1OCCNC(=O)c1ccc2ccccc2n1 | -149*
CCCCNC(=S)NNC(=O)c1csc(C)c1 | -63*
CC(C)(C)C(=O)NC(=S)NNC(=O)c1ccc(-c2ccccc2)cc1 | 67
CCCCCOc1ccc(C(=O)CCN2CCOCC2)cc1 | -72*
CC(C)(C)n1cnc2cc(NCc3ccc(Br)cc3)ccc21 | -92*
CCC(C)NC(=O)/C=C1\Sc2ccccc2NC1=O (stereo not drawn) | -74*
CC1Sc2ccc(C(=O)Nc3ccccc3OC(F)F)cc2NC1=O (stereo not drawn) | -81*
COc1ccc(C/C(C)=N/NC(=S)Nc2ccccc2)cc1 | -124*
CC1=NC(=O)C(N=Nc2cccc(O)c2)N1c1ccccc1 (stereo not drawn) | -260*
Cc1ccc(C)c(NS(=O)(=O)c2ccc(-c3cnc(C4CC4)o3)cc2)c1 | 93
c1ccc(-n2cnc3cc(NCc4ccccn4)ccc32)cc1 | -66*
COc1ccc(/C=C2\C(=O)NCC(=O)N2Cc2ccccc2)cc1 | -62*
O=C(O)Cc1sc(Nc2ccccc2)nc1-c1ccc(Cl)cc1 | -149*
COC(=O)c1ccc2nc(NC(=O)C3CC3)sc2c1 | -146*
Cc1nnc(NCCc2ccccc2)c2ccccc12 | -86*
Fc1ccc(CO/N=C2\CCCc3nonc32)cc1 | -91*
COc1ccc(-c2cc(C(F)(F)F)nc(S(=O)(=O)CCC(=O)N3CCOCC3)n2)cc1 | -76*
